# Test results reported in PubChem BioAssay (NCATS).
# Unmarked numbers belong to inactive results. Results filed as inconclusive are left out. Where a call stands in place of a potency, no number is given. Active and inactive are the calls of the source. Unless noted, calls follow the shape of the dose curve; as a rule, active = well fitted curve in the direction sought with a large enough effect; inconclusive = small, poorly fitted or top-dose-only effect, or another doubt; inactive = no such curve, though single readings can be large; an effect the other way counts as inactive or inconclusive.
# What was measured:
# [1] = Cell Viability - BJ (AID 421; calls by dose curve;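 also: potency is read from the fitted curve at half-maximal effect; cells exposed to compound for 40 hours at 37 °C before readout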); conditions: BJ fibroblast viability, qHTS
# In short: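 Luminescent ATP signal (CellTiter-Glo, 20 min at room temperature) served as the read-out of viable BJ cells after 40 hours of compound treatment. Responses were scaled between DMSO and 100 uM tamoxifen, and AC50 values were obtained by Hill modeling.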
# [2] = Cell Viability - Hek293 (AID 427;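 active = compounds whose dose-response curve shows a full or clear partial loss of cell viability, called from curve shape rather than a numeric limit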;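 also: potency is read from the fitted curve at half-maximal effect; cells exposed to compound for 40 hours at 37 °C before reading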); conditions: qHTS
# In short: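 Luminescent ATP read-out (CellTiter-Glo, 20 min RT) after 40 hr compound exposure at 37 °C in complete medium. Signal normalized to DMSO (basal) and 100 uM tamoxifen (100% inhibition); concentration-response fitted with the standard Hill equation to give AC50.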
# [3] = Cell Viability - HepG2 (AID 433; calls by dose curve;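 also: potency is read from the fitted curve at half-maximal effect; potency for ATP loss meaning cytotoxicity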); conditions: qHTS
# In short: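 HepG2 hepatocellular carcinoma cells (1500/well) were treated with compounds for 40 h at 37 °C in complete medium; intracellular ATP was read by CellTiter-Glo luminescence. Data were normalized to DMSO and 100 uM tamoxifen, and AC50 came from Hill fits.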
# [4] = Cell Viability - SK-N-SH (AID 435; calls by dose curve; also: potency is read from the fitted curve at half-maximal effect); conditions: SK-N-SH neuroblastoma cell viability qHTS
# In short: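 SK-N-SH human neuroblastoma cells (1500/well) were exposed to compounds in complete medium for 40 h at 37 °C, and intracellular ATP was then measured by CellTiter-Glo luminescence. AC50 was taken from Hill fits, normalized to DMSO and 100 uM tamoxifen.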
# [5] = biological target: Mitogen-activated protein kinase 10 (Mus musculus) (UniProt Q61831); assay: JNK3 AlphaScreen Assay (AID 530; active = well fitted curve in either direction with a large enough effect, not every such curve was filed as active;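 also: kinase came from lysate of stimulated human HepG2 cells; signal reports phosphorylation of biotinylated GST-cJun 1-79 at Ser73 with 10 µM ATP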); conditions: JNK3 lysate, c-Jun phosphorylation; series mostly up to 57.1 µM
# In short: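 HepG2 lysate (IL-1b/TNFa pre-activated) + biotin-GST-cJun 1-79 + anti-pSer73 cJun; cpd titration, 15 min RT; ATP 10 uM start; Tris pH 7.6, MgCl2, DTT, vanadate; beads in EDTA buffer; AlphaScreen.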
# [6] = Cell Viability - N2a (AID 540); conditions: N2a mouse neuroblastoma cell viability; activity change, negative = cytotoxicity: at 92.2 µM (top of the series); also: nearly all actives have a fitted effect of over 45% in size
# In short: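 N2a mouse neuroblastoma, 1500 cells/well, 5 hr settle; compound 40 hr, 37 °C; CellTiter-Glo 20 min RT; luminescence; Hill-fit AC50.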
# [7] = Cell Viability - NIH 3T3 (AID 541); conditions: NIH 3T3 cell viability, qHTS; activity change, negative = cytotoxicity: at 92.2 µM (top of the series); also: nearly all actives have a fitted effect of over 25% in size
# In short: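 qHTS format; 40 hr compound exposure, 37 °C; CellTiter-Glo luminescence (cellular ATP) read-out after 20 min at RT. Decrease in ATP = cytotoxicity; AC50 from standard Hill fit.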
# [8] = Cell Viability - HUV-EC-C (AID 542); conditions: HUV-EC-C endothelial cell viability, qHTS; series mostly up to 92.2 µM; also: nearly all actives have a fitted effect of over 35% in size
# In short: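 Luminescent ATP read-out (CellTiter-Glo, 20 min room temperature) after 40 hr compound treatment of HUV-EC-C cells at 37 °C. Concentration-response data fitted with the standard Hill equation to give AC50; tamoxifen and doxorubicin served as positive controls.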
# [9] = Cell Viability - H-4-II-E (AID 543); conditions: H-4-II-E rat hepatoma viability; series mostly up to 92.2 µM; also: nearly all actives have a fitted effect of over 35% in size
# In short: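 qHTS, rat hepatoma H-4-II-E, 1500 cells/well; 40 hr compound exposure, 37 °C; CellTiter-Glo ATP luminescence after 20 min RT; AC50 by standard Hill fit.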
# [10] = Cell Viability - SH-SY5Y (AID 544); conditions: SH-SY5Y neuroblastoma cell viability; viability change, negative = cytotoxic: at 92.2 µM (top of the series); also: nearly all actives have a fitted effect of over 55% in size
# In short: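 SH-SY5Y, 1500 cells/well, 5 hr pre-incubation 37 °C; cpd 40 hr 37 °C; CellTiter-Glo 20 min RT; luminescence (ATP) read. qHTS concentration-response, Hill fit → AC50. Tamoxifen, doxorubicin as positive controls.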
# [11] = Cell Viability - Renal Proximal Tubule (AID 545); conditions: renal proximal tubule cells viability, primary cells of rat origin; series mostly up to 91.7 µM; also: nearly all actives have a fitted effect of over 40% in size
# In short: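 Primary rat renal proximal tubule cells (1000/well) were treated with compounds for 40 hr at 37 °C in complete medium. Intracellular ATP was measured by CellTiter-Glo luminescence, and AC50 values came from Hill-equation fits of concentration-response data.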
# [12] = Cell Viability - Mesenchymal (AID 546); conditions: mesenchymal cells viability, qHTS; series mostly up to 91.7 µM;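 also: cells exposed to compound for 40 hours before reading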
# In short: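 Human renal mesenchymal cells (glomerulus-derived), 1000 cells/well, 5 hr 37 °C pre-incubation; compound 40 hr, 37 °C; CellTiter-Glo, 20 min RT; luminescence; AC50 via Hill equation.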
# [13] = Cellular Toxicity (caspase-3) HepG2 (AID 654); conditions: HepG2 caspase-3 activation, luminescence; series mostly up to 92.2 µM;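 also: cells exposed to compound for 16 hours before reading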
# In short: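 Luminescent Caspase-Glo 3/7 readout after 16 hr compound exposure of human hepatocellular carcinoma HepG2 cells at 37 °C; qHTS concentration-response, normalized DMSO = 0%, 100 uM tamoxifen = 100%; AC50 by standard Hill equation.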
# [14] = Cellular Toxicity (caspase-3) Jurkat (AID 655); conditions: Jurkat caspase-3 activation, luminescence; caspase-3 activation: at 92.2 µM (top of the series), DMSO = 0%, tamoxifen = 100%;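 also: cells exposed to compound for 16 h at 37 °C before reading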
# In short: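 Jurkat cells (5000/well) in complete medium were treated with compounds for 16 hr at 37 °C, then Caspase-Glo 3/7 luminescence was read after 20 min at room temperature. Data normalized to DMSO (basal) and 100 uM tamoxifen (100%); AC50 from Hill fit.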
# [15] = Cellular Toxicity (caspase-3) HUV-EC-C (AID 656); conditions: HUV-EC-C cells, caspase-3 activation (apoptosis), vehicle = 0, 100 µM tamoxifen = 100%; series mostly up to 92.2 µM
# In short: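 HUV-EC-C endothelial cells, 1000/well, were pre-incubated 5 hr at 37°C, then exposed to compounds for 16 hr at 37°C. Caspase-Glo 3/7 luminescence was read after 20 min at room temperature. AC50 came from Hill fits, normalized to DMSO and 100 uM tamoxifen.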
# [16] = Cellular Toxicity (caspase-3) SHSY5Y (AID 657); conditions: SH-SY5Y caspase-3 activation, DMSO zero, 10 µM staurosporine = 100%; series mostly up to 91.7 µM
# In short: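 SH-SY5Y human neuroblastoma cells (1500/well) were treated with compounds for 16 h at 37 °C, then Caspase-Glo 3/7 luminescence was read after 1 h at room temperature. Data normalized to DMSO and 10 uM staurosporine; AC50 from Hill fits.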
# [17] = Cellular Toxicity (caspase-3) BJ (AID 658); conditions: BJ fibroblasts, luminescence, normalized: DMSO 0%, staurosporine 100%; series mostly up to 91.7 µM
# In short: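 qHTS, BJ fibroblasts, 1000 cells/well; 5 hr preincubation, 16 hr compound, 37 °C; Caspase-Glo 3/7 reagent, 1 hr RT; luminescence. DMSO = 0%, 10 uM staurosporine = 100%. Hill-equation AC50.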
# [18] = Cellular Toxicity (caspase-3) MRC-5 (AID 659); conditions: MRC-5 cells, luminescence, normalized: DMSO 0%, 10 µM staurosporine 100%; series mostly up to 91.7 µM
# In short: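 MRC-5 fibroblasts, 1500/well; 16 h cpd, 37 °C; Caspase-Glo 3/7, 1 h RT; lumi read. Norm: DMSO = 0%, 10 uM staurosporine = 100%. Hill-fit AC50 from qHTS conc-response.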
# [19] = Cell Viability - MRC5 (AID 434; calls by dose curve;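 also: potency is read from the fitted curve at half-maximal effect; potency reflects cytotoxicity seen as loss of intracellular ATP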); conditions: MRC5 lung fibroblast viability, qHTS
# In short: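 ATP luminescence read-out (CellTiter-Glo, 20 min RT) after 40 hr, 37 °C compound exposure of 1500 MRC5 cells/well. Data normalized to DMSO (basal) and 100 uM tamoxifen (100% inhibition); AC50 from standard Hill equation.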
SMILES,Potency [1],Potency [2],Potency [3],Potency [4],outcome [5],"activity change, negative = cytotoxicity [6]",Potency [7],Potency [8],Potency [9],Potency [10],Potency [11],Potency [12],Potency [13],caspase-3 activation [14],outcome [15],outcome [16],outcome [17],outcome [18],Potency [19]
CCCCCCCCCCCCOCC1CO1 (stereo not drawn),> 92 µM,> 92 µM,> 92 µM,> 92 µM,inactive,0.002%,inactive,inactive,inactive,inactive,inactive,inactive,inactive,3.67%,inactive,inactive,inactive,inactive,–
Nc1cc(Cl)c([N+](=O)[O-])cc1O,> 92 µM,> 92 µM,> 92 µM,> 92 µM,inactive,-99.1% (active),–,inactive,–,inactive,inactive,inactive,inactive,1.7%,inactive,inactive,–,inactive,> 92 µM
Cc1cccc(C(=O)O)c1,> 92 µM,> 92 µM,> 92 µM,> 92 µM,inactive,-7%,inactive,inactive,inactive,inactive,inactive,inactive,inactive,-6.77%,inactive,inactive,inactive,inactive,–
CC(=O)OC(C)=O,> 92 µM,> 92 µM,> 92 µM,> 92 µM,–,1.01%,inactive,inactive,–,–,inactive,inactive,inactive,-0.999%,inactive,inactive,inactive,inactive,> 92 µM
O=CNc1ccccc1,> 92 µM,> 92 µM,> 92 µM,> 92 µM,inactive,5.69%,inactive,inactive,inactive,inactive,inactive,inactive,inactive,0.613%,inactive,inactive,inactive,inactive,> 92 µM
CC(C=O)Cc1ccc(C(C)(C)C)cc1 (stereo not drawn),> 92 µM,> 92 µM,> 92 µM,–,inactive,-7.79%,inactive,inactive,inactive,inactive,inactive,inactive,inactive,2.85%,inactive,inactive,inactive,inactive,> 92 µM
O=[N+]([O-])c1ccc(CCO)cc1,> 92 µM,> 92 µM,> 92 µM,> 92 µM,inactive,-10.2%,–,inactive,inactive,inactive,inactive,inactive,inactive,-1.91%,inactive,inactive,inactive,inactive,> 92 µM
BrC/C=C/CBr,> 92 µM,> 92 µM,> 92 µM,> 92 µM,inactive,6.2%,inactive,inactive,inactive,inactive,inactive,inactive,inactive,1.67%,inactive,inactive,–,inactive,> 92 µM
CCC(=O)/C=C/C1C(C)=CCCC1(C)C (stereo not drawn),> 92 µM,> 92 µM,> 92 µM,> 92 µM,inactive,-6.46%,inactive,inactive,inactive,inactive,inactive,inactive,inactive,2.94%,inactive,inactive,inactive,inactive,> 92 µM
O=C(O)c1ccccc1C(=O)O,> 92 µM,> 92 µM,> 92 µM,–,inactive,1.25%,inactive,–,inactive,inactive,–,inactive,inactive,2.22%,inactive,inactive,inactive,inactive,> 92 µM
Oc1c(Cl)ccc(Cl)c1Cl,> 92 µM,> 92 µM,> 92 µM,> 92 µM,inactive,–,inactive,inactive,inactive,–,–,inactive,inactive,0.893%,inactive,inactive,inactive,inactive,> 92 µM
C[C@@H]1O[C@@H](O[C@@H]2[C@@H](O)[C@H](OCCc3ccc(O)c(O)c3)O[C@H](CO[C@@H]3O[C@H](CO)[C@@H](O)[C@H](O)[C@H]3O)[C@H]2OC(=O)/C=C/c2ccc(O)c(O)c2)[C@H](O)[C@H](O)[C@H]1O,> 92 µM,> 92 µM,> 92 µM,> 92 µM,inactive,-12.1%,inactive,inactive,inactive,–,inactive,inactive,inactive,-3.29%,inactive,inactive,inactive,inactive,> 92 µM
CC(CCl)OC(C)CCl (stereo not drawn),> 92 µM,> 92 µM,> 92 µM,> 92 µM,inactive,2.8%,inactive,inactive,inactive,inactive,inactive,inactive,inactive,1.36%,inactive,inactive,inactive,inactive,> 92 µM
Cc1ccc(CO)cc1,> 92 µM,> 92 µM,> 92 µM,> 92 µM,inactive,-2.9%,inactive,–,–,inactive,inactive,inactive,inactive,–,inactive,inactive,inactive,–,> 92 µM
Cc1cccc2ccccc12,> 92 µM,> 92 µM,> 92 µM,> 92 µM,inactive,-4.08%,inactive,inactive,inactive,inactive,inactive,inactive,inactive,-1.75%,inactive,inactive,–,inactive,–
CC(=O)c1nccs1,> 92 µM,> 92 µM,> 92 µM,> 92 µM,inactive,2.98%,inactive,inactive,–,inactive,inactive,inactive,inactive,0.174%,inactive,inactive,inactive,–,> 92 µM
